Screening results deposited in PubChem by National Center for Advancing Translational Sciences (NCATS).
Sampled rows, rich in hits. Any-hit rate of the full collection: about 3.6%.
Nrf2 activator – activators of Nrf2 (ARE) signaling; hit rate 0.31% among 410,000; AREc32 ARE-luciferase reporter (MCF7-derived line), luminescence, 24 h; Potency, µM (highest dose often 46.1 µM), actives largely listed as activators; further: nearly all actives have a fitted effect of over 65% in size
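Quantitative high-throughput format: AREc32 reporter cells, 1000 per well, received compound by pin transfer and were incubated 24 hr at 37 deg C, 5% CO2, before Steady-Glo luminescence detection.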
TGFb SMAD3 inh – blocks TGF-b signaling. HepG2 CAGA-GFP TGF-b/SMAD3 reporter, GFP fluorescence, 18 h; TGF-beta stimulated, 500 pg/mL final. Potency, µM (highest dose often 46.1 µM), usual class: inhibitors. hit rate 1.2% among 410,000. AID 588855; further: nearly all actives have a fitted effect of over 65% in size
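First, reporter cells (HEPG2 CAGA-GFP) rested 2 h at 37 degrees C. Next, compounds were pinned in and TGF-beta added to 500 pg/mL final. After 18 h, GFP was imaged per cell and summed per well.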
A549 tox – counter-screen for Nrf2 inhibitors: cytotoxicity in A549 cells. hit rate 0.16% among 390,000. Potency, µM (titrated, usually from 46 µM), actives largely listed as inhibitors. A549 ARE-Fluc cells, CellTiter-Fluor viability, 18-24 h
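A549 ARE-Fluc cells in 5% FBS OPTI-MEM, 5000 cells/well, rested 2 h then exposed to compounds in concentration-response for 18-24 h at 37 °C. Viability by CellTiter-Fluor fluorescence (Ex 405/Em 525) after 30 min; luciferase luminescence (BugLite, 15 min, RT) read afterwards.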
Nrf2 block – inhibitors of Nrf2 signaling. A549 ARE-Fluc reporter, luciferase luminescence, 18-24 h. Potency, µM (top dose mostly 46 µM), hits mostly inhibitors. hit rate 2.1% among 360,000; further: nearly all actives have a fitted effect of over 60% in size
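Nrf2 activity is the BugLite luminescence, read 15 min after reagent at room temperature, following CellTiter-Fluor cytotoxicity readout (30 min, 37C). Compound titrations were applied for 18-24 h to 5000 A549 ARE_Fluc cells/well in 5% FBS OPTI-MEM.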
HepG2 tox – kills HepG2 cells in TGF-b inhibitor counter-screen; HepG2 CAGA-GFP viability, ATP luminescence, 18 h; Potency, µM (titrated, usually from 46.1 µM), hits mostly cytotoxic; hit rate 0.76% among 410,000
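HepG2 CAGA-GFP cells (1000/well, DMEM with 1% FBS) received compound, then TGF-beta at 500 pg/mL final, and were incubated 18 hours at 37 degrees C. Viability was read by CellTiter-Glo luminescence. Media-only wells were set as complete cell-killing and DMSO as no toxicity.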
A number is an active result; 0 = inactive; ? = inconclusive; - = no result shown; ! = not active in a repeat; [ ] = remark or other dose. The call rests on the fitted dose curve; in most records, active means well fitted curve in the direction sought with a large enough effect; inconclusive means small, poorly fitted or top-dose-only effect, or another doubt; inactive means no such curve, though single readings can be large; an effect the other way counts as inactive or inconclusive.

SMILES	Nrf2 activator	TGFb SMAD3 inh	A549 tox	Nrf2 block	HepG2 tox
CCOC(=O)c1c(C)oc2c1c(C=NCCO)c(O)c1ccccc12	0	?	23.1µM	14.6µM	0
CCOC(=O)C1CCN(C2=C(NS(=O)(=O)c3ccc(Br)cc3)C(=O)c3ccccc3C2=O)CC1	0	18µM	0	0	0
Cc1sc2ncn(CC(=O)NCCCC(=O)Nc3ccc(C(C)C)cc3)c(=O)c2c1C	0	0	?	29.1µM	0
O=C(CC1C[C@H](C(=O)N2CCCCC2)[C@@]2(CCc3ccccc3)c3[nH]c4ccccc4c3CCN2C1=O)NCc1cccc(C(F)(F)F)c1 (some centres not stated)	0	0	0	?	0
CC(C)C(=O)N1CCN(c2nc(-c3ccc(Cl)cc3)cs2)CC1	0	?	0	?	0
Cc1[nH]c2ccccc2c(=O)c1C(=O)/C=C/c1ccccc1	?	?	?	18.4µM	0
Cc1nc(CS(=O)(=O)c2ccccc2)cc(N2CCN(c3ccccc3F)CC2)n1	0	0	0	20.6µM	0
CC(=O)c1nn(-c2ccc(Cl)cc2)c(=O)[nH]c1=O	0	0	0	0	0
CCCCNc1c(-c2ccc(OC)c(SC3CCCCC3)c2)nc2ccc(Cl)cn12	0	?	0	0	0
CCOc1ccc(S(=O)(=O)Nc2nc3ccccc3nc2-n2ccc(=NC(=O)c3ccccc3C)cc2)cc1	0	0	0	0	0
CCC(O)c1cnc(OCc2ccccc2)nc1OCc1ccccc1 (configuration not stated)	0	?	-	-	14µM
O=C(CCc1ccccc1)NC(NC(=S)Nc1ccc(Cl)cc1)C(Cl)(Cl)Cl (configuration not stated)	0	0	?	15µM	0
O=C(NCc1ccccc1Cl)c1ccc(CS(=O)(=O)c2ccc(Br)cc2)o1	0	?	?	23.1µM	0
O=c1c2ccccc2nc(N/N=C/c2c(O)ccc3ccccc23)n1O	0	0	?	6.51µM	0
O=C(Nc1nnc(-c2cccs2)o1)c1ccc(S(=O)(=O)N2CCOCC2)cc1	0	0	0	?	0
O=C(NCCN1C(=O)S/C(=C\c2ccc(Cl)c(Cl)c2)C1=O)c1cnccn1	0	0	0	0	0
CC1(C)N=C(N)N=C(N)N1c1cccc(C#N)c1	0	0	0	?	2µM
COc1cc(C(=O)Oc2ccc3ccc(O)cc3c2)cc(OC)c1OC	0	?	0	0	22µM
COc1ccc(-n2c(Cc3ccccc3)nnc2SCC(=O)N2CCCc3ccccc32)cc1	0	0	0	0	0
COc1ccc2c(c1)CC/C(=C\c1ccc(C)o1)C2=O	?	0	0	0	0
Clc1nc(NCc2cccs2)c2[nH]cnc2n1	-	0	0	23µM	0
CC(=O)NC(c1cc(Cl)c2cccnc2c1O)C1CC1 (configuration not stated)	0	1.58µM	0	0	0
COc1ccc(NC(=S)NC(NC(=O)c2ccccc2Cl)C(Cl)(Cl)Cl)c([N+](=O)[O-])c1 (configuration not stated)	0	0	?	?	0
OC(COC(c1ccc(Cl)cc1)c1ccc(Cl)cc1)CN1CCc2ccccc2C1 (configuration not stated)	0	?	0	0	11.2µM
CCN(CCCNC(=O)c1cc2cc3cc(OC)ccc3nc2s1)c1cccc(C)c1	0	?	0	26µM	0
SMILES	Nrf2 activator	TGFb SMAD3 inh	A549 tox	Nrf2 block	HepG2 tox
CN1CCN(CCCN2c3ccccc3Sc3ccc(Cl)cc32)CC1	0	?	18µM!	8.2µM!	11µM!
COc1ccc2[nH]c(=O)c(CN(Cc3cccs3)S(=O)(=O)c3c(C)ccc4nsnc34)cc2c1	0	0	-	9.2µM	0
COc1cccc(NC(=O)c2ccccc2Oc2ccccc2)c1	0	0	0	0	0
COc1cc(/C=C2/SC(=S)NC2=O)ccc1OS(=O)(=O)c1ccc(C)cc1	0	16µM	?	?	0
COc1ccc(C)cc1NC(=O)CSc1nc(=O)n(Cc2ccccn2)c2c1CCC2	0	8.9µM	0	-	0
CC(C)N(C(=O)/C=C/c1cccc([N+](=O)[O-])c1)C(C)C	14µM	?	0	0	0
